Only some compounds are listed: those with a hit (about 3.9% of all), similar ones and a draw of the others.
UBC9 SUMO inh – SUMOylation inhibition | P63279 | inhibition, % at 35 µM | 290,000 tested, 0.36% active | HTRF SUMOylation assay, SAE1/SAE2 + UBC9, in vitro; in the data active = inhibition above about 50%, passing the limit was not always enough
Target sequence (P63279 whole entry, looked up): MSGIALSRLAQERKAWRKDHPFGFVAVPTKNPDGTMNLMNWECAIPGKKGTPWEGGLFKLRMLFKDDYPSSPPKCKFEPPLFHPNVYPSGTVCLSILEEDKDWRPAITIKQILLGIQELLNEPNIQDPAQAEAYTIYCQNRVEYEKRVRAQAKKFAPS
Cardio protect – myocardial damage modulation in H9c2 cells; protection from H2O2 cell death, % at 20 µM; H9c2 cardiomyocytes, H2O2 injury protection, ATPLite, 2 h; AID 588492; 360,000 tested, 0.63% active;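 active = compounds giving at least 50% protection of heart cells from peroxide-induced death in the single-dose screen, raw or plate-pattern-corrected value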;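 note: 0% = DMSO wells with peroxide and 100% = DMSO wells without peroxide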
NTR1 ag – activates human neurotensin receptor 1. NTR1-U2OS beta-arrestin-GFP spot imaging, agonist mode. activation, % at 20 µM. 330,000 tested, 0.17% active;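 active = activation at or above 40% of the spot to cytoplasm intensity ratio, with at least 20 cells analyzed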;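 note: 0% = DMSO without peptide and 100% = 100 nM NTR1 peptide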
ALR H2O2 inh – inhibitors of human sulfhydryl oxidase ALR; P55789; purified ALR, DTT oxidation, H2O2 HRP-luminol luminescence; inhibition, % (no concentration beside the values); 290,000 tested, 3.8% active; AID 485317;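 active = mean replicate inhibition above about 79%, with every replicate also reaching it, limit read from the data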
Target sequence (P55789 whole entry, looked up): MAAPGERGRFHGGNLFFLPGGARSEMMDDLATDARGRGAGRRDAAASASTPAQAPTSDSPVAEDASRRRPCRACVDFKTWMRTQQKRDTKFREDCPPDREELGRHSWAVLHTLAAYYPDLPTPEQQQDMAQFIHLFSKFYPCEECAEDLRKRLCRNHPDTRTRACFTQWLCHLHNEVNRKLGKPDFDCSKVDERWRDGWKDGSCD
Numbers without * were called inactive; ! = not confirmed by another sample.

Screening O=C(CSc1nnc(COc2ccccc2)o1)N1CCCC1 returned UBC9 SUMO inh 13.8, Cardio protect 2.7, NTR1 ag -0.7 and ALR H2O2 inh -2.6.
COc1ccc(COc2cc(-c3cccc(OC)c3)nc3ccc(NC(=O)c4ccc(OC)cc4)cc23)cc1 was read as UBC9 SUMO inh 3.3, Cardio protect 57.8*, NTR1 ag 0.7 and ALR H2O2 inh -21.3.
CCOc1ccc(OCC(=O)OCc2cc(=O)n3cc(Br)ccc3n2)cc1 was read as Cardio protect -0.5, NTR1 ag 2.9 and ALR H2O2 inh 1.0.
`CCN(CC)c1ccc(NC(=O)CSc2nc(C)cc(=O)[nH]2)cc1` gave UBC9 SUMO inh 1.2, Cardio protect 0.5, NTR1 ag 0.2 and ALR H2O2 inh 98.8*.
Screening CCn1c(SCC(=O)Nc2cccc(F)c2)nc2c(c1=O)SC(C)C2 (stereo not given) returned UBC9 SUMO inh 14.8, Cardio protect -1.4 and NTR1 ag 2.3.
For Nc1c(-c2cccs2)cnn1-c1nc(-c2ccc(F)cc2)cs1 the results were UBC9 SUMO inh -8.9, Cardio protect -18.9, NTR1 ag 3.4 and ALR H2O2 inh 5.8.
Screening O=C(NCc1ccco1)c1ccc(Oc2ccccc2)cc1 returned UBC9 SUMO inh -8.6, Cardio protect -0.3, NTR1 ag -1.8 and ALR H2O2 inh 90.5*.
`COc1cc(-c2csc(N3CCOCC3)n2)cc(OC)c1OC` gave UBC9 SUMO inh 7.2, Cardio protect 6.6, NTR1 ag -1.6 and ALR H2O2 inh inconclusive.
C[C@@H]1CN([C@H](C)CO)S(=O)(=O)c2ccc(C#Cc3ccccc3F)cc2O[C@@H]1CN(C)C(=O)Cc1ccccc1 was read as Cardio protect 24.2.
`O=C(COc1ccc(-c2nnco2)cc1)Nc1ccc(C(F)(F)F)cc1` gave Cardio protect -5.1, NTR1 ag 0.0 and ALR H2O2 inh -3.6.
Screening O=C1c2ccccc2NC(c2ccc(-c3cccc([N+](=O)[O-])c3)o2)N1O (stereo not given) returned UBC9 SUMO inh -4.2, Cardio protect 55.6*, NTR1 ag -0.2 and ALR H2O2 inh 89.6*.
Screening O=[N+]([O-])c1cc(-c2csc(NCCc3nc4cc(C(F)(F)F)ccc4n3CCCO)n2)ccc1Cl returned Cardio protect -12.3, NTR1 ag 21.2 and ALR H2O2 inh -1.8.
Screening OCC1CCCN(C(=S)Nc2ccc(OC(F)F)cc2)C1 (stereo not given) returned UBC9 SUMO inh -4.8, Cardio protect -8.5, NTR1 ag 1.3 and ALR H2O2 inh 2.8.
COc1ccc(N2CCN(C(=O)Cc3ccc(C)cc3)CC2)cc1 was read as UBC9 SUMO inh -8.5, Cardio protect 8.9, NTR1 ag 1.4 and ALR H2O2 inh 79.6*.
`CCN1/C(=C2\C(=O)N(C)C(=S)N2c2ccccc2)C=Cc2ccccc21` gave UBC9 SUMO inh 8.3, Cardio protect -4.1, NTR1 ag 4.0 and ALR H2O2 inh 98.3*.
O=C(Cc1n[nH]c(=O)c2ccccc12)OCC(=O)N(Cc1ccccc1)Cc1ccccc1 was read as UBC9 SUMO inh 3.2, Cardio protect 46.3, NTR1 ag 3.9 and ALR H2O2 inh -13.2.
`COc1ccc(C(=O)NCCS(=O)(=O)NCc2ccco2)cc1` gave Cardio protect 3.3 and NTR1 ag -1.3.
`Cc1ccc(NC(=O)CSc2ccc(-c3ccccn3)nn2)cc1` gave UBC9 SUMO inh 7.5, Cardio protect 53.5*, NTR1 ag 1.2 and ALR H2O2 inh 1.9.
`O=C(Nc1cc(Cl)ccc1N1CCOCC1)c1ccc(F)c(S(=O)(=O)N2CCOCC2)c1` gave Cardio protect 3.2, NTR1 ag 0.1 and ALR H2O2 inh 0.8.
Screening Nc1cc(=O)nc(SCC(=O)Nc2ccccc2Cl)n1-c1ccccc1 returned UBC9 SUMO inh 14.4, Cardio protect -4.0, NTR1 ag 0.2 and ALR H2O2 inh 99.2*.
Screening O=C(CCn1c2c(c3ccccc31)CCCC2)NNC(=O)c1ccccc1C(=O)O returned UBC9 SUMO inh -12.3, Cardio protect -8.3, NTR1 ag 0.0 and ALR H2O2 inh 43.8.
For CCCCn1c(N)c(Sc2ccc([N+](=O)[O-])cc2)c(=O)[nH]c1=O the results were UBC9 SUMO inh 17.6, Cardio protect 8.3, NTR1 ag -1.3 and ALR H2O2 inh -7.9.
Cc1nc(N2CCN(c3ccccn3)CC2)c2c(C)c(C(=O)Nc3ccccc3F)sc2n1 was read as UBC9 SUMO inh 3.5, Cardio protect 50.2* and NTR1 ag 6.1.
CCN1CCN(Cc2ccc(NC(=O)c3ccc(C)c(NC(=O)C(=O)c4c[nH]c5ccccc45)c3)cc2C(F)(F)F)CC1 was read as UBC9 SUMO inh -15.9, Cardio protect -29.1, NTR1 ag 40.8*! and ALR H2O2 inh 18.0.
CN(C)C(=O)C(OC(=O)c1ccc2c(c1)CCCC2)c1ccccc1 (stereo not given) was read as UBC9 SUMO inh 12.0, Cardio protect -0.9, NTR1 ag -0.2 and ALR H2O2 inh -1.5.
`COc1ccc(-c2cc3nc(-c4ccccc4)cc(N4CCN(C(=O)c5ccoc5)CC4)n3n2)cc1` gave Cardio protect 53.7*.
Screening O=C(/C=C/c1ccccc1)N(Cc1ccc(Cl)cc1)C1CCS(=O)(=O)C1 (stereo not given) returned UBC9 SUMO inh -4.3, Cardio protect -0.3, NTR1 ag 0.2 and ALR H2O2 inh 35.2.
For CC1=CC(C)(C)Nc2ccc(OC(=O)C(Cc3ccccc3)N3C(=O)c4ccccc4C3=O)cc21 (stereo not given) the results were UBC9 SUMO inh -4.9, Cardio protect -3.1, NTR1 ag 4.2 and ALR H2O2 inh 0.5.
O=C(OCC(=O)N1CCN(c2ccccc2)CC1)c1ccc2ccccc2n1 was read as UBC9 SUMO inh -8.7, Cardio protect -0.6, NTR1 ag -1.1 and ALR H2O2 inh 97.4*.
Cc1cc(=O)oc2cc(OCCSCCN3CCCCC3)ccc12 was read as UBC9 SUMO inh 12.6, Cardio protect 3.3, NTR1 ag -0.3 and ALR H2O2 inh 98.8*.
Cn1nc(NC(=O)C(F)(F)F)c2nccnc21 was read as Cardio protect 3.9.
Screening OCCN1CCN(CC(O)COC(c2ccc(F)cc2)c2ccc(F)cc2)CC1 (stereo not given) returned UBC9 SUMO inh 3.9, Cardio protect -3.2, NTR1 ag 0.6 and ALR H2O2 inh 10.8.
Screening COc1cc(/C=N/Nc2nc3ccccc3[nH]c2=O)ccc1O returned UBC9 SUMO inh -1.6, Cardio protect 2.0, NTR1 ag -1.5 and ALR H2O2 inh 99.1*.
For Fc1ccc(Nc2c(-c3ccco3)nc3ccccn23)cc1 the results were UBC9 SUMO inh 0.4, Cardio protect -4.4 and NTR1 ag 1.0.
Screening COc1cccc(/C=N/Nc2nc3ccccc3[nH]2)c1O returned UBC9 SUMO inh -31.6, Cardio protect 12.7 and NTR1 ag 4.0.
Screening O=C(O)CSc1c[nH]c2ccccc12 returned UBC9 SUMO inh 5.7, Cardio protect 3.8, NTR1 ag -0.7 and ALR H2O2 inh 98.5*.
`O=C(CSC1=NC2(CCCCC2)N=C1c1ccccc1)Nc1ccc2c(c1)OCCO2` gave UBC9 SUMO inh -20.6, Cardio protect 4.5, NTR1 ag 5.3 and ALR H2O2 inh 98.2*.
For c1ccc(N2CCN(c3nc4cc5c(cc4s3)OCO5)CC2)cc1 the results were UBC9 SUMO inh 15.8, Cardio protect -10.9 and NTR1 ag 0.2.

High-throughput results as filed in PubChem BioAssay.
